38 sequences from the OligoGym collection can be followed below.
Note: reference of the scale not given here.

The first assay concerns the target GALNT12. Briefly: pooled miR-30 sensor sort-seq; sequence = guide strand. To be noted: shRNA.
For TTCTTCTCTTTGCACAGCGGGT, the sensor-assay potency score (higher = more potent) is -1.37.

As for TTACTCACAGCAAACAGCCCAC, the sensor-assay potency score (higher = more potent) was -0.133.

For the sequence TGAACTTCTGATTCTCTGGGGC, the sensor-assay potency score (higher = more potent) is 0.682.

Consider TCTTCTAGCAGGATATCCGGGG, for which the sensor-assay potency score (higher = more potent) was -0.323.

For TTTCTTCTCTTTGCACAGCGGG, the sensor-assay potency score (higher = more potent) is -0.991.

Take TATCACTGTAGTCATCTACAAG: the sensor-assay potency score (higher = more potent) was -1.3.

As for TATAGTCAAAGCAGTAGTCTGT, the sensor-assay potency score (higher = more potent) was determined as 0.11.

TTACACTGGAGCTTGTCCCGGA showed a sensor-assay potency score (higher = more potent) of 0.473.

Regarding TAGTCCTTTGTTCTGGAGCATC, the sensor-assay potency score (higher = more potent) is -1.37.

As to TCGATCACATCAATCACCGGGC, the sensor-assay potency score (higher = more potent) is -0.0357.

On to TTCAGCTGCACGAACACTGTTG, for which the sensor-assay potency score (higher = more potent) is -0.106.

Consider TTCTTCTAGCAGGATATCCGGG, for which the sensor-assay potency score (higher = more potent) is -0.589.

For another assay, the target named is GALNT14. The description is as above. To be noted: shRNA.
Consider TTGTCGATCACGAAGAGCCCTC, for which the sensor-assay potency score (higher = more potent) was -0.543.

Sequence TTGGAAACAACCTCCATTCTTC displayed a sensor-assay potency score (higher = more potent) of 0.406.

For the sequence AACAGCAGCACCGTGATCCAGA, the sensor-assay potency score (higher = more potent) was -0.665.

For the sequence TTCCAGTCTGTTCTGGTCCAGG, the sensor-assay potency score (higher = more potent) is -1.18.

As for TTTTGGTCCATTGCTGTCGGTC, the sensor-assay potency score (higher = more potent) was -1.13.

Regarding TATGATAGGAGTCCTGATGGGC, the sensor-assay potency score (higher = more potent) was -0.477.

Regarding TTGGTGTTCTTTATATACGTGT, the sensor-assay potency score (higher = more potent) is -0.309.

Consider TCATCTCTCAATGTAGTCCTGG, for which the sensor-assay potency score (higher = more potent) was determined as 0.0167.

For the sequence TTGACGACGATTTCCTTGCCGT, the sensor-assay potency score (higher = more potent) was -0.222.

Consider TCTTTTGGAAACAACCTCCATT, for which the sensor-assay potency score (higher = more potent) is -0.288.

For TTCTTTTGGAAACAACCTCCAT, the sensor-assay potency score (higher = more potent) is -0.965.

Take ATTGCTGTCGGTCATCTCCATT: the sensor-assay potency score (higher = more potent) was -1.29.

The target in the next assay is GALNT7. The description is as above. As to conditions: shRNA.
For TTGACATCTCTGTCTTCCCTCA, the sensor-assay potency score (higher = more potent) was -0.191.

In the case of TTTAATTACACTGTGGACTGTT, the sensor-assay potency score (higher = more potent) amounted to 0.94.

As for TTAAATTTTAAAAACGTGCAGA, the sensor-assay potency score (higher = more potent) was -0.271.

TAATCATAACTTTTGATCCATC: the sensor-assay potency score (higher = more potent) was -1.43.

For the sequence TTCTTTATTACTGAAATCGTCA, the sensor-assay potency score (higher = more potent) was -0.232.

With TTCATTGATTCTGAAAAGCTGA, the sensor-assay potency score (higher = more potent) is -0.364.

Consider TAACTTTTGATCCATCAGCTCC, for which the sensor-assay potency score (higher = more potent) was -0.72.

Take ATTGACATCTCTGTCTTCCCTC: the sensor-assay potency score (higher = more potent) came to 0.3.

As for TTCGTGCTTGAATTAAACCTTC, the sensor-assay potency score (higher = more potent) was -0.485.

TTATTCTTCTAATAGACTCTAA: the sensor-assay potency score (higher = more potent) is -0.0226.

For TAGACTCTAAGTCCACTTCTAC, the sensor-assay potency score (higher = more potent) is -0.661.

The next assay concerns the target GALNT9. The description is as above. As to conditions: shRNA.
On to ATAGTAGTCAATGTCGTTGTTG, for which the sensor-assay potency score (higher = more potent) was -0.487.

For TTTCTCACCTCTCCGTACGTGA, the sensor-assay potency score (higher = more potent) was -0.461.

Regarding TTTGGACATCTCCACCTCCAGG, the sensor-assay potency score (higher = more potent) was -1.41.
